p53 reactivation: qHTS assay for re-activators of p53 using a Luc reporter. Potency, µM (top dose mostly 92.2 µM), without a hit: at the highest dose activity change, positive = activation, usual class: activators. AID 504706, 2011. 320,000 tested, 0.063% active. H1299 p53-A138V BP100-luciferase reporter, luminescence, 24 h; active = well fitted activation curve with a large enough effect; inconclusive = small, poorly fitted or top-dose-only effect; inactive = no such curve, though single readings can be large or run the other way; also: potency is read from the fitted curve at half-maximal effect; % of control where 0% means no effect; nearly all actives have a fitted effect of over 45% in size
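p53-null H1299 cells stably carrying temperature-sensitive p53-A138V and a BP100-luciferase reporter were pinned with compounds (4-point, 1:5 series) and held 24 hrs at 37 deg C. Luminescence was read 10 min after detection reagent.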
Menin MLL FP FL: qHTS Assay for Inhibitors Targeting the Menin-MLL Interaction in MLL Related Leukemias: Competition With Fluorescein Labeled MLL-derived Peptide | FP activity change, % at 61.4 µM | AID 1766, 2009 | Fluorescence polarization, fluorescein-MLL peptide displacement from menin | 290,000 tested, under 10 active; active = well fitted curve in the direction sought with a large enough effect in the polarisation, not every such curve was filed as active; inconclusive = small, poorly fitted or top-dose-only effect, or effect the other way, or a change in a side signal; inactive = no such curve, though single readings can be large or run the other way; the % refers to the polarisation; also: % of control where 0% means no effect
ClpP mod: qHTS Assay for Activators of ClpP. 340,000 tested, 1.9% active. ATP-dependent Clp protease proteolytic subunit (Bacillus subtilis (strain 168)), P80244. purified B. subtilis ClpP, FRET peptide cleavage, 20 min. AID 651965, 2013. Potency, µM (titrated, usually from 57.5 µM), inactives show at the top dose activity change, negative = active; active = well fitted falling curve with a large enough effect; inconclusive = small, poorly fitted or top-dose-only effect; inactive = no such curve, though single readings can be large or run the other way; also: potency is read from the fitted curve at half-maximal effect; the source files actives as falling curves though it sought activators and does not explain the sign; nearly all actives have a fitted effect of over 65% in size
Target sequence (P80244 whole entry, looked up): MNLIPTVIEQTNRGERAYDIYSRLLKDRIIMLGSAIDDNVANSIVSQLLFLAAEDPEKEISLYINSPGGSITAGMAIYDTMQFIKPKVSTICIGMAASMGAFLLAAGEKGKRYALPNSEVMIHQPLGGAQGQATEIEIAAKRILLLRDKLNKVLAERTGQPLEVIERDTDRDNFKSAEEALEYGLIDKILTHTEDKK
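FRET quenching reversal measured ClpP activation: 10 microg/mL B. subtilis ClpP at pH 8 with the FRET-FV decapeptide, read at 430 nm after 320 nm excitation. The 20-min minus 0-min signal was scaled between DMSO/no-enzyme wells and ADEP (5.8 microM final).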
MLL CXXC-DNA inh: qHTS Fluorescence Polarization Assay for Inhibitors of MLL CXXC domain - DNA interaction; Histone-lysine N-methyltransferase 2A (Homo sapiens), Q03164; MLL-CXXC / FITC-HOXA9 DNA fluorescence polarization; Potency, µM (highest dose often 115 µM), for the others: at the top dose activity change, negative = inhibition, usual class: inhibitors; 290,000 tested, 0.037% active; AID 2662, 2010; active = well fitted inhibition curve with a large enough effect in the polarisation, with a control signal flat, not every such curve was filed as active; inconclusive = small, poorly fitted or top-dose-only effect, or effect the other way, or a change in a side signal; inactive = no such curve, though single readings can be large or run the other way; the % refers to the polarisation; also: potency is read from the fitted curve at half-maximal effect
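Fluorescence polarization: 7 uM MLL-CXXC (stock) preincubated 5 min with compounds, then 50 nM fluorescein-HOX-A9 DNA (stock) added; 30 min ambient. Buffer 50 mM Tris-HCl pH 7.5, 50 mM NaCl, 1 mM DTT, 0.05% BSA.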
Menin MLL FP TR: qHTS Assay for Inhibitors Targeting the Menin-MLL Interaction in MLL Related Leukemias: Competition With Texas Red Labeled MLL-derived Mutant Peptide; Menin + Texas Red MLL mutant peptide, fluorescence polarization; O00255; Potency, µM (series often up to 61.6 µM), inactives show at the top dose FP activity change, negative = inhibition, actives largely listed as inhibitors; 270,000 tested, 0.23% active; active = well fitted inhibition curve with a large enough effect in the polarisation, with a control signal flat, not every such curve was filed as active; inconclusive = small, poorly fitted or top-dose-only effect, or effect the other way, or a change in a side signal; inactive = no such curve, though single readings can be large or run the other way; the % refers to the polarisation; also: potency is read from the fitted curve at half-maximal effect; % of control where 0% means no effect
The depositor's hits bear a star; ? = inconclusive; . = no result shown; [ ] = remark or other dose. Only a selection was taken, and hits are over-represented in it overall.

SMILES	p53 reactivation	Menin MLL FP FL	ClpP mod	MLL CXXC-DNA inh	Menin MLL FP TR
COCC(=O)N(Cc1cc2ccc(C)cc2[nH]c1=O)c1ccc(OC)cc1	-6%	4	?	-3%	3%
N#Cc1c(-c2cccc(Br)c2)cc(-c2cccnc2)nc1N	-5%	7	32µM*	11%	20%
N#Cc1nc(-c2ccc(OCc3ccc(Cl)cc3)cc2)oc1NCCCn1ccnc1	0%	-1	25µM*	19%	15%
Cc1cccc(OCCSc2nc3ccc(NC(=O)c4cccs4)cc3s2)c1	.	.	20µM*	.	.
Cc1cc(C)cc(N(CC(=O)Nc2ccccc2-c2ccccc2)S(=O)(=O)c2ccccc2)c1	7%	2	-2%	11%	21%
Cc1cc(C)n2c(SCc3ccccc3Cl)nnc2n1	3%	1	-5%	2%	2%
Cc1cc(C)cc(N2CC(O)=C(c3nc4ccccc4c(=O)[nH]3)C2=N)c1	12%	8	.	36%	4%
COc1ccc(OC)c2c(C)cc(N3CCN(C(=O)c4ccc(F)cc4)CC3)nc12	.	-1	20µM*	2%	-18%
CCN(CC(=O)NCc1cccs1)C(=O)c1cccc(S(=O)(=O)Nc2ccccc2Cl)c1	-6%	.	35µM*	.	.
COc1ccc(NC(=O)C(NC(=O)/C=C\c2ccc3c(c2)OCO3)c2ccc(C)cc2)cc1 (stereo not given)	.	.	4%	.	.
CCOc1ccc2[nH]c(=O)c(CN(CCc3ccccc3)C(=O)N3CCOCC3)cc2c1	1%	5	3%	-8%	7%
COc1ccc(OC)c(C2=Nn3c(nnc3-c3ccc(OC)c(OC)c3)SC2)c1	.	-1	.	.	2%
C(=C\c1ccnc2ccccc12)/c1ccc2ccccc2n1	.	.	5%	.	.
CCc1ccc(CNC(=O)c2ccc3c(c2)c(C)c(C)n3Cc2ccccc2)cc1	.	.	25µM*	.	.
COc1cc2cc(CN(CCCO)S(=O)(=O)c3ccccc3Cl)c(=O)[nH]c2cc1OC	-5%	0	?	-4%	-15%
CCOC(=O)CSCC(=O)N1N=C(c2cccs2)CC1c1ccc(F)cc1 (stereo not given)	1%	2	-20%	12%	-13%
CCc1ccc(CNC(=O)c2ccc(NC(=O)N3CCSc4ncccc43)cc2)cc1	.	.	32µM*	.	.
CCOc1c(C)cc(-c2ncccc2O)cc1C	3%	-1	28µM*	-1%	-6%
CCc1ccccc1N(C)S(=O)(=O)c1ccc2[nH]cc(C(=O)NCCOC)c(=O)c2c1	.	.	28µM*	.	.
CC(C)CS(=O)(=O)c1oc(-c2ccc(F)cc2)nc1S(=O)(=O)c1ccccc1	.	.	-9%	.	.
CC1=CC(C)(C)Nc2ccc(C)cc21	-1%	-3	32µM*	11%	-5%
CCCC(=O)Nc1c(-c2ccc(OC)cc2)c(=O)c2ccccc2n1C	-1%	6	16µM*	?	0%
COc1ccc([N+](=O)[O-])cc1NC(=O)C(C)Sc1nc(C)c(C)c(C)n1 (stereo not given)	-11%	6	28µM*	3%	10%
Cc1ccc(-n2ncc3c(N(C)Cc4ccccc4)ncnc32)cc1	.	.	32µM*	.	.
Cc1oc2cc(O)ccc2c(=O)c1-c1ccccc1	0%	-1	.	3%	5%
SMILES	p53 reactivation	Menin MLL FP FL	ClpP mod	MLL CXXC-DNA inh	Menin MLL FP TR
O=C(NCc1ccncc1)c1ccc(-c2ccc(F)c(F)c2)c2ccoc12	.	.	4%	.	.
C=C[C@@]1(C)CC(=O)[C@]2(O)[C@@]3(C)[C@H](O)CCC(C)(C)[C@@H]3[C@H](O)[C@H](OC(C)=O)[C@@]2(C)O1	.	1	.	.	5%
COc1cc2[nH]c3c(=O)n(CCN4CCCCC4)cnc3c2cc1OC	-5%	2	14µM*	0%	-6%
NC(=O)C1CCN(S(=O)(=O)c2ccc(N3CCCCS3(=O)=O)cc2)CC1	.	.	1%	.	.
O=C(NCC1CCCO1)C(c1cccs1)N(Cc1ccccc1Cl)C(=O)c1ccc(-c2ccccc2)[nH]1 (stereo not given)	4%	3	32µM*	6%	-7%
COc1ccc(C2CC(c3cccs3)=NN2C(=O)CCC(=O)O)cc1 (stereo not given)	.	0	?	6%	-24%
